Reference: the supplement of paper PMC5662767

Test system: Drosophila S2 cl14 SmoIP sensor cells
Experiment: normalized SmoIP GFP fluorescence (untreated unstimulated = 0%, untreated Hh-stimulated = 100%); higher = more Smo activation sensor fluorescence
Details: compound concentration: 2 uM, 24 h
[1] = stimulation: Hh conditioned medium (+Hh)
[2] = stimulation: mock conditioned medium (-Hh)
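Further: flow cytometry read-out as median GFP intensity of gated cells, compounds added 30 min before Hh-conditioned or mock medium, mock-treated cells serving as unstimulated baseline.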

Structure (SMILES) | normalized SmoIP GFP fluorescence [1] | normalized SmoIP GFP fluorescence [2]
Cc1ccc(NC(=O)c2ccc(CN3CCN(C)CC3)cc2)cc1Nc1nc(-c2cccnc2)cs1 [Masitinib-(AB1010)] | 113% | 20.6%
O=C(Nc1ccccc1Br)N[C@@H]1CCN(c2ccc(C(F)(F)F)cn2)C1 | 137% | -2.82%
Cc1[nH]nc2ccc(-c3cncc(OC[C@@H](N)Cc4ccccc4)c3)cc12 | 134% | 8.54%
O=C1NC(=O)C(c2ccccc2[N+](=O)[O-])=C1Nc1ccc(O)c(Cl)c1 | 153% | -16.1%
C[C@@H](Oc1cc(-n2cnc3ccc(CN4CCN(C)CC4)cc32)sc1C(N)=O)c1ccccc1C(F)(F)F | 113% | 17.7%
C#Cc1cccc(Nc2ncnc3cc4c(cc23)OCCOCCOCCO4)c1 [icotinib] | 93.3% | -1.63%
CN1CCN(c2nc(C3=C(c4c[nH]c5ccccc45)C(=O)NC3=O)c3ccccc3n2)CC1 [sotrastaurin-aeb071] | 131% | 40.1%
COCCOC(=O)C1=C(C)NC(C)=C(C(=O)OC/C=C/c2ccccc2)C1c1cccc([N+](=O)[O-])c1 (configuration not stated) [Cilnidipine] | 112% | 2.97%
Oc1cc(O)c(Cl)cn1 [gimeracil] | 107% | -6.97%
CC1(C)CCC(c2ccc(Cl)cc2)=C(CN2CCN(c3ccc(C(=O)NS(=O)(=O)c4ccc(N[C@H](CCN5CCOCC5)CSc5ccccc5)c(S(=O)(=O)C(F)(F)F)c4)cc3)CC2)C1 | 108% | 20.1%
CC1=C(C(=O)OC2CCCCC2)C(c2ccc([N+](=O)[O-])cc2)C2=C(CC(C)(C)CC2=O)N1 (configuration not stated) | 117% | 4.26%
